NPC1 promoter act: NPC1 promoter activation | 320,000 tested, 2.4% active | Potency, µM (top dose mostly 9.22 µM), for inactives: top-dose activation, most hits filed as activators | Huh7 NPC1 promoter luciferase reporter, 24 h; note: % of control where 0% means no effect; nearly all actives have a fitted effect of over 60% in size
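Cells: Huh7 expressing luciferase under the NPC1 promoter, 1500/well. Seeded 2 h, compound added, incubated 24 h at 37 °C. Luciferase reagent, 10 min ambient, then luminescence.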
ELG1 genotoxic: inducers of genotoxicity in HEK293T ELG1-luciferase cells; HEK293T ELG1-luciferase reporter, luminescence, 16 h; Potency, µM (highest dose often 46 µM), without a hit: at the highest dose activity change, positive = activation, actives largely listed as activators; 330,000 tested, 1.3% active; note: % of control where 0% means no effect; nearly all actives have a fitted effect of over 60% in size
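Luminescence read-out: rising ELG1-luciferase signal, reflecting elevated ELG1 protein under genetic stress, flags genotoxic compounds. Cells were treated for 16 hr at 37 °C before ONE-Glo detection.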
Rab9 promoter act: activates the Rab9 promoter | Huh7 Rab9 promoter-luciferase reporter, luminescence, 24 h | Potency, µM (doses to about 9.22 µM), for the others: at the highest dose activation, negative = inhibition, hits mostly activators | AID 485297 | 320,000 tested, 2.8% active; note: % of control where 0% means no effect; nearly all actives have a fitted effect of over 60% in size
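Huh7 cells stably carrying a Rab9 promoter-luciferase reporter, 1500 cells per well in OP-MEM I with 10% FBS, treated with compound 24 hours at 37C. Luciferase activity read by luminescence after 10 minutes with Amplite reagent.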
SMN2 splice up: SMN2 splice variant enhancement; Potency, µM (doses to about 46.1 µM), without a hit: at the top dose activity change, positive = activation, most hits filed as activators; 210,000 tested, 2.8% active; HEK293 SMN2-luciferase splicing reporter, luminescence, 30-36 h; note: % of control where 0% means no effect; nearly all actives have a fitted effect of over 55% in size
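HEK293 cells carry an SMN2 minigene-luciferase reporter in which exon 7 inclusion puts luciferase in frame. Cells were seeded at 2000 cells/well, attached for 10-12 hours, then exposed to compounds for 30-36 hours at 37C before ONE-Glo luminescence.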
ELG1 repair inh: ELG1-dependent DNA repair inhibition; HEK293T ELG1-luciferase reporter, luminescence, 16 h; DNA damage induced by 5-fluorouridine; Potency, µM (titrated, usually from 46.1 µM), for inactives: top-dose activity change, negative = inhibition, actives largely listed as inhibitors; 330,000 tested, 2.3% active; AID 504467; note: % is set by controls: 0 for no effect and ±100 for the full control effect; nearly all actives have a fitted effect of over 55% in size
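Luminescence from the luciferase reporter, measured 30 min after ONE-Glo reagent at room temperature, was the read-out. Beforehand, 2,000 cells per well were exposed for 16 hr at 37 °C to 5-fluorouridine together with compound or vehicle.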
FLuc modulator: counter-screen for miR-21 project: firefly luciferase inhibitors or activators. 360,000 tested, 6.9% active. purified FLuc, Km substrates, luminescence inhibition. Potency, µM (top dose mostly 57.5 µM), without a hit: at the top dose activity change, negative = inhibition, hits mostly inhibitors;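 note: plate controls were vehicle for no effect and reference inhibitor for full effect; nearly all actives have a fitted effect of over 55% in size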
Target sequence (P08659 whole entry, looked up): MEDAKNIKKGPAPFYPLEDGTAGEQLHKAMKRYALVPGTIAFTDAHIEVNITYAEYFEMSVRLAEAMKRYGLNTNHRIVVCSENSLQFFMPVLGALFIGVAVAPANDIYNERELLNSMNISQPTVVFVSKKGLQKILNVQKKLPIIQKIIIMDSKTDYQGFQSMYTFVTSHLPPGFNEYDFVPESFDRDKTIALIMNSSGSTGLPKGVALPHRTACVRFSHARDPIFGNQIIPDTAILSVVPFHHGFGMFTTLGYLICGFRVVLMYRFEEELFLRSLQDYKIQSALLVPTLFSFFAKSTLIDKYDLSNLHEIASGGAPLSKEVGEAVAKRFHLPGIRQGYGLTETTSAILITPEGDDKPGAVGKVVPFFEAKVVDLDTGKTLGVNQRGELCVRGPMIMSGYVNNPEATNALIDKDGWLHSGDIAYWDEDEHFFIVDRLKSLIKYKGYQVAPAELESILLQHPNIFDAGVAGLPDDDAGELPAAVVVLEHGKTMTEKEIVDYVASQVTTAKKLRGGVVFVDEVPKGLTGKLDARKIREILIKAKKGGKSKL
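Biochemical qHTS of compounds, final roughly 60 µM downward over six points, against 10 nM purified firefly luciferase using Km concentrations of substrates (10 uM D-luciferin, 10 uM ATP) in Tris acetate pH 7.5 buffer; luminescence output.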
An asterisk follows results filed as active; u = inconclusive; x = not tested or not shown; [ ] = remark or other dose. Compounds with a hit are over-represented: about 9.4% of the library has one in this group of screens. Calls come from the whole dose curve; as a rule, active = well fitted curve in the direction sought with a large enough effect; inconclusive = small, poorly fitted or top-dose-only effect, or another doubt; inactive = no such curve, though single readings can be large; an effect the other way counts as inactive or inconclusive. Potency is the fitted concentration of half-maximal effect.

SMILES | NPC1 promoter act | ELG1 genotoxic | Rab9 promoter act | SMN2 splice up | ELG1 repair inh | FLuc modulator
CCCc1c(C(=O)N/N=C/C(C)=C/c2ccccc2)nnn1-c1nonc1N | 13% | 7% | 14% | x | u | 2.4µM*
O=C(Nc1ccc(Cl)cc1Cl)c1cc(S(=O)(=O)NCc2ccc3c(c2)OCO3)ccc1F | x | x | x | x | x | -1%
CCOc1ccc(NC(=O)CCCc2cc(-c3ccc(OCC)cc3)on2)cc1 | -1% | 7% | 0% | 14% | 11% | -3%
CCCN(CCC)S(=O)(=O)c1ccc2c(c1)N(CC(=O)NC(C)c1ccccc1)C(=O)CS2 (stereo not drawn) | x | x | x | x | x | -7%
COc1ccc(OC)c(C2CC(=O)c3c([nH]c(C(=O)OCC4CCCO4)c3C)C2)c1 (stereo not drawn) | -4% | -13% | 1% | -17% | 10µM* | -13%
COc1cccc(C2=NOC(C(=O)NC(C)C)C2)c1 (stereo not drawn) | 1% | 1% | -4% | 1% | 8% | -2%
COC(=O)c1c(C)[nH]c(C(=O)OCC(=O)c2c(N)n(CC(C)C)c(=O)n(C)c2=O)c1C | x | -5% | x | x | 16µM* | x
COc1cc(SC)ccc1C(=O)N1CCn2c3c(c4cc(C)ccc42)CCCC31 (stereo not drawn) | x | x | x | 10% | x | -15%
C=CCn1c(-c2ccc(OC)cc2)nc2ccccc21 | 16% | 0% | 30% | u | u | 13µM*
COc1ccc(C(=O)N/N=C/c2c[nH]c3ccccc23)cc1 | u | 3% | 26% | x | u | 13µM*
CCCC(=O)Nc1ccc(C(=O)Nc2nc(CC(=O)OCC)cs2)cc1 | 1% | -1% | -1% | -3% | -13% | 15µM*
CCOc1ccc(-c2nnc(NC3=NCCCCC3)o2)cc1 | u | 2.3µM* | 1.6µM* | 13µM* | u | 4.8µM*
COc1cc(C2CC(=O)c3c([nH]c(C(=O)OCc4ccc(C)cc4)c3C)C2)cc(OC)c1OC (stereo not drawn) | x | x | x | -49% | x | -6%
O=C(Nc1ccc(Cl)cc1)c1ccc(OCC2CCCO2)cc1 (stereo not drawn) | u | u | u | 18% | u | 5.4µM*
COc1ccc2nc(N=Nc3ccc(N(C)C)cc3)sc2c1 | 0.32µM* | u | 0.71µM* | -5% | u | 0.067µM*
Cc1cccc(C)c1OCC(=O)NCC1(N2CCOCC2)CCCCC1 | x | x | x | x | x | -8%
CCN(CC)S(=O)(=O)c1ccc(N2CCOCC2)c(NC(=O)c2sccc2C)c1 | x | -3% | x | x | 18µM* | x
Cc1ccc2oc(C(=O)N(Cc3cccc(F)c3)C3CCS(=O)(=O)C3)c(C)c2c1 (stereo not drawn) | x | x | x | -13% | x | -3%
COC(=O)CSc1nc2cc3c(cc2cc1C)OCCO3 | -10% | 1% | 9% | 1% | -10% | -15%
CCCNC(=O)c1cn(CC)c2cc(N3CCN(C(=O)c4ccco4)CC3)c(F)cc2c1=O | 4% | -10% | 6% | x | 13µM* | 0%
COc1cc(-c2nnc(-c3ccco3)o2)ccc1OCc1ccccc1 | 17% | 11% | 17% | u | -16% | 15µM*
O=C(N/N=C/C=C\c1ccccc1[N+](=O)[O-])c1ccncc1 | 2% | 0% | -10% | -27% | 20% | -2%
CCCCCCCC/C=C\CCCCCCCC(=O)N(CCO)CCO | x | x | x | -6% | x | x
Cc1cc(C)n(-c2ccc(C(=O)Nc3ccc(C)c(S(=O)(=O)N(C)C)c3)cc2)n1 | -4% | -10% | -20% | -15%[1.84 µM] | 18µM* | 17µM*
C/C(=N\NC(=O)c1cccs1)c1ccc2ccccc2c1 | u | 9% | u | x | u | -16%
SMILES | NPC1 promoter act | ELG1 genotoxic | Rab9 promoter act | SMN2 splice up | ELG1 repair inh | FLuc modulator
C/C(=N\Nc1ccc(F)cc1F)c1ccccc1O | 2% | u | 12% | 7% | u | 19µM*
O=C(CSc1nc(=O)[nH]c2c1CCC2)NCc1ccc(Cl)cc1 | x | x | x | x | x | 4%
Cc1c(C(=O)Nc2ccccc2F)sc2ncnc(N(C)C3CCCCC3)c12 | x | x | x | x | x | -18%
O=C(NC(=S)NCCc1ccccc1)C1CCCCC1 | -1% | 6% | -2% | 21% | u | u
Cc1ccc2c(c1)cc1c(=O)n(Cc3ccccc3Cl)nc(C)n12 | x | x | x | 14% | x | 2%
Cc1ccc(CSc2ccc(-c3cccs3)nn2)cc1 | 4.5µM* | 23µM* | 2.8µM* | 14µM* | u | 2.1µM*
CCOc1ccccc1NC(=O)N1CCc2c(sc3c2CCCC3)C1c1ccccc1 (stereo not drawn) | x | x | x | x | x | -2%
Brc1cccc(-c2nnn3c2nc(NCc2ccc4c(c2)OCO4)c2ccccc23)c1 | x | x | x | 14µM* | x | -8%
CCC(=O)Nc1ccccc1-c1nc2ccccc2n(CC(=O)c2ccc(C)cc2)c1=O | x | x | x | x | x | 1%
CCSc1nc(N)c2c(C)c(C)sc2n1 | 2% | 9% | 2% | 17% | u | u
Cc1nc(CS(=O)(=O)c2ccc(Cl)cc2)cc(Sc2ccc(Cl)cc2)n1 | -3% | -10% | -2% | -24% | 21µM* | 2%
O=C(CSc1nc2ccccc2s1)NCC1CCCO1 (stereo not drawn) | 1% | 10% | 19% | x | 19% | -8%
COc1ccc(-c2cn3nc(N4CCC(C(=O)Nc5cc(Cl)ccc5C)CC4)sc3n2)cc1 | x | x | x | x | x | -15%
OCC1O[C@H](OC2C(CO)O[C@@](O)(CO)C2O)C(O)C(O)C1O (stereo partly drawn) | x | x | x | -2% | x | x
CCOc1ccc(-c2cc(CCCC(=O)Nc3cccc(OC)c3)no2)cc1 | -19% | 5% | -21% | 12% | u | 6.7µM*
O=C(/C=C/c1ccco1)Nc1ccc(N2CCCC2)cc1 | 3.5µM* | u | 2.8µM* | 16µM* | u | 2.4µM*
CCOc1ccc2nc(NC(=O)c3ccccn3)sc2c1 | 0.1µM* | u | u | x | u | 0.38µM*
CCc1ccccc1NC(=O)c1cn(C)c(=O)c2ccccc12 | x | x | x | 6% | x | 1%
COc1ccc(Nc2c3c(nc4c(-c5ccccc5)c(C)nn24)CCC3)cc1 | 0% | -5% | -1% | -26% | 15µM* | -2%
CCOc1ccc(OCC)c(Nc2cc(C)nc3nc(-c4ccco4)nn23)c1 | x | x | x | x | x | -4%
Clc1cccc(-c2ccc(C=Nc3ccc(N4CCOCC4)cc3)o2)c1Cl | 1% | 1% | 0% | x | 13% | 3.4µM*
O=C(Nc1ccc(S(=O)(=O)N2CCCCC2c2cccnc2)cc1)c1ccc(F)cc1 (stereo not drawn) | x | x | x | x | x | -3%
CC1CN(S(=O)(=O)c2cccc(C(=O)N(Cc3nnc(-c4ccccc4Cl)o3)C3CC3)c2)CC(C)O1 (stereo not drawn) | 2% | -2% | 0% | x | 5.8µM* | u
